# Source: PubChem BioAssay (Tox21)
# A number with no mark means an inactive call. Records with an inconclusive call do not appear. A call without a number means that no potency is given here. Active and inactive are the calls of the source. Unless noted, calls follow the shape of the full dose curve.
# Legend:
# [1] = Nuclear factor erythroid 2-related factor 2/antioxidant responsive element (Nrf2/ARE) small molecule agonists: qHTS cell viability counter screen in human keratinocytes (AID 1919968; active = well fitted curve in the direction sought with a large enough effect in the repeat runs; an effect the other way counts as inactive or inconclusive; also: nearly all actives have a fitted effect of over 55% in size)
# Summary of the method: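 Cytotoxicity was multiplexed with the Nrf2/ARE luciferase assay in the same wells. Stably transfected HaCaT keratinocytes were treated with test compounds for 23 h at 37 C. Cell viability was then measured by CellTiter-Fluor fluorescence.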
# [2] = Nuclear factor erythroid 2-related factor 2/antioxidant responsive element (Nrf2/ARE) small molecule agonists: luciferase reporter gene qHTS assay in human keratinocytes (AID 1919969); also: nearly all actives have a fitted effect of over 35% in size
# [3] = target: Gonadotropin-releasing hormone receptor (Homo sapiens) (UniProt P30968); assay: Human gonadotropin-releasing hormone receptor (GnRHR) small molecule agonists, calcium flux assay in GnRHR-HEK293 cells (AID 1920063); also: nearly all actives have a fitted effect of over 35% in size
# Summary of the method: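 Agonist activity was measured as intracellular calcium flux in HEK293 cells engineered to stably express human GnRHR. After dye loading for 1 hour at 37 C, compounds in DMSO were added and fluorescence was followed for 3 minutes.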
# [4] = target: KiSS-1 receptor (Homo sapiens) (UniProt Q969F8); assay: Human kisspeptin (KISS1R) small molecule agonists, calcium flux assay in KISS1R-HEK293 cells (AID 1920064; active = well fitted curve in the direction sought with a large enough effect in the repeat runs; an effect the other way counts as inactive or inconclusive)
# Summary of the method: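 Agonist activity is monitored as intracellular calcium rise in engineered HEK293 cells carrying human KISS1R. Cells are dye-loaded for 1 h at 37 C before compound addition, and fluorescence is recorded for 3 min.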
# [5] = G protein-coupled receptor (GPCR) small molecule agonists, calcium flux assay: HEK293 wild type cell line counter screen (AID 1920065)
# Summary of the method: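 Seed cells, incubate 18 h (37 C, 5% CO2); add calcium dye, 1 h at 37 C; pin-transfer compounds, ATP control or DMSO; read fluorescence 480/540 nm each second for 3 min.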
# [6] = p53 small molecule agonists, cell-based qHTS assay with human liver microsomes (AID 1963577);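 also: p53 response element beta-lactamase reporter cells with liver microsomes plus NADPH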
# Summary of the method: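 With metabolic activation: human liver microsomes (0.5 mg/mL final) plus NADPH (0.5 mg/mL final) added alongside compounds to p53RE-bla cells; 16 h 37 C exposure; beta-lactamase read by LiveBLAzer fluorescence.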
# [7] = p53 small molecule agonists, cell-based qHTS assay with rat liver microsomes (AID 1963578)
# Summary of the method: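 Metabolic activation by rat liver microsomes and NADPH, each 0.5 mg/mL final, added right after compounds to p53RE-bla reporter cells (4,000/well, plated 5 h earlier). 16 h at 37 C, then LiveBLAzer substrate for 2 h at room temperature in the dark; fluorescence read-out.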
# [8] = p53 small molecule agonists, cell-based qHTS assay with human liver microsomes: qHTS cell viability counter screen (AID 1963579); also: nearly all actives have a fitted effect of over 45% in size
# Summary of the method: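 Metabolic activation used human liver microsomes and NADPH, both 0.5 mg/mL final, over 16 hours at 37 C on p53RE-bla cells (4,000/well). Cytotoxicity measured by CellTiter-Glo luminescence, 30 min at room temperature.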
# [9] = p53 small molecule agonists, cell-based qHTS assay with rat liver microsomes: qHTS cell viability counter screen (AID 1963580); also: nearly all actives have a fitted effect of over 45% in size
# Summary of the method: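 Luminescent ATP readout (CellTiter-Glo, 30 min at room temperature) reports viability of p53RE-bla HCT-116 cells after 16 h at 37 C with test compounds under metabolic activation by rat liver microsomes and NADPH at 0.5 mg/mL final each.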
# [10] = p53 small molecule agonists, cell-based qHTS assay: qHTS cell viability counter screen (AID 1963581); also: nearly all actives have a fitted effect of over 45% in size
# Summary of the method: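 Viability was counter-screened in parallel with the p53 agonist reporter by measuring intracellular ATP luminescence in the same HCT-116 p53RE-bla wells after 16 h compound treatment at 37 C.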
# [11] = p53 small molecule agonists, cell-based qHTS assay (AID 1963582; active = well fitted activation curve with a large enough effect in the signal ratio in the repeat runs, not every such curve was filed as active; the % refers to the signal ratio)
# Summary of the method: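 Cells carrying a p53-responsive bla reporter are treated with test compounds for 16 h at 37 C; beta-lactamase activity is then detected with LiveBLAzer B/G FRET substrate after 2 h at room temperature.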
# [12] = target: 5-hydroxytryptamine receptor 2A (Homo sapiens) (UniProt P28223); assay: 5-hydroxytryptamine receptor 2A (HTR2A) small molecule antagonists, cell-based qHTS assay (AID 1963586); also: nearly all actives have a fitted effect of over 45% in size; also: potency is read from the fitted curve at half-maximal effect
# Summary of the method: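 CHO cells stably expressing human HTR2A were plated for 18 h at 37 C, then loaded with calcium dye for 1 h. Compounds were preincubated 5 min at room temperature before DOI (4 nM solution) was added. Kinetic fluorescence was read for 3 min.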
# [13] = target: 5-hydroxytryptamine receptor 2A (Homo sapiens) (UniProt P28223); assay: 5-hydroxytryptamine receptor 2A (HTR2A) small molecule agonists, cell-based qHTS assay (AID 1963587); also: nearly all actives have a fitted effect of over 30% in size; also: potency is read from the fitted curve at half-maximal effect
# Summary of the method: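 HTR2A-CHO cells, plated 18 h at 37 C/5% CO2, dye-loaded 1 h at 37 C; compounds in DMSO added by pin tool (agonist mode). Intracellular calcium flux read as kinetic fluorescence on FDSS over 2 min at 1 s intervals.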
# [14] = target: Muscarinic acetylcholine receptor M1 (Homo sapiens) (UniProt P11229); assay: Cholinergic receptor muscarinic 1 (CHRM1) small molecule antagonists, cell-based qHTS assay (AID 1963588); also: nearly all actives have a fitted effect of over 40% in size
# Summary of the method: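 Compounds were tested at 15 concentrations in three independent runs. Dye-loaded CHRM1-CHO cells were exposed 5 min at room temperature before stimulation by acetylcholine added at 50nM. Intracellular calcium was read kinetically on FDSS for 3 min.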
# [15] = target: Beta-2 adrenergic receptor (Homo sapiens) (UniProt P07550); assay: Adrenergic beta2 receptor (ADRB2) small molecule antagonists, cell-based qHTS assay (AID 1963592); also: series mostly up to about 92 µM; nearly all actives have a fitted effect of over 50% in size
# Summary of the method: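 Assay format: CHO-ADRB2 cells, 18-20hr seeding at 37C/5% CO2, then compound plus 1nM isoproterenol agonist mix for 0.5hr RT. Homogeneous time-resolved fluorescence cAMP detection after 1hr, expressed as 665/615 nm ratio.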
# [16] = target: D(2) dopamine receptor (Homo sapiens) (UniProt P14416); assay: Dopamine D2 receptor (DRD2) small molecule agonists, cell-based qHTS assay (AID 1963594); also: nearly all actives have a fitted effect of over 35% in size; also: potency is read from the fitted curve at half-maximal effect
# Summary of the method: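 HEK293 cells stably expressing DRD2 were cultured 24 h at 37 C, then given Ro20-1724 (0.1 mM final) and compounds for 10 min at room temperature. NKH477 (200nM) was then added for 30 min. cAMP was read by HTRF.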
# [17] = target: D(2) dopamine receptor (Homo sapiens) (UniProt P14416); assay: Dopamine D2 receptor (DRD2) small molecule antagonists, cell-based qHTS assay (AID 1963595; active = well fitted inhibition curve with a large enough effect in the signal ratio in the repeat runs, with a control signal flat; the % refers to the signal ratio)
# Summary of the method: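 Antagonist mode in DRD2-HEK293 cells: after compound addition with 0.1 mM Ro20-1724, cells received quinpirole (12 nM) and NKH477 (200 nM) for 30 min at room temperature; HTRF cAMP read after 1 h detection.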
# [18] = target: Muscarinic acetylcholine receptor M1 (Homo sapiens) (UniProt P11229); assay: Cholinergic receptor muscarinic 1 (CHRM1) small molecule agonists, cell-based qHTS assay (AID 1963589); also: nearly all actives have a fitted effect of over 35% in size
# Summary of the method: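 Cells were plated and incubated 18 h at 37 C/5% CO2, loaded with calcium dye for 1 h at 37 C, then treated with compounds in DMSO. Fluorescence was recorded kinetically at 1 sec intervals.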
# [19] = cAMP Responsive Elements (CRE) small molecule antagonists, cell-based qHTS assay (AID 1963591; active = well fitted inhibition curve with a large enough effect in the signal ratio in the repeat runs, not every such curve was filed as active; the % refers to the signal ratio)
# Summary of the method: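 Cells (CRE-bla HEK 293T, DMEM with 10% dialyzed FBS and 25 mM HEPES) are seeded and incubated 18 h. Compounds are added with NKH477 agonist at 0.25 uM final for 3 h, then FRET substrate for 2 h.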
# [20] = cAMP Responsive Elements (CRE) small molecule agonists, cell-based qHTS assay (AID 1963590)
# Summary of the method: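 Cells carrying a CRE-driven beta-lactamase reporter (HEK 293T) are seeded, incubated overnight (18 h), and treated with test compounds for 3 h at 37 C; reporter activity is then detected with a FRET substrate after 2 h at room temperature.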
# Sequence of Beta-2 adrenergic receptor (Homo sapiens) (P07550 whole entry, looked up): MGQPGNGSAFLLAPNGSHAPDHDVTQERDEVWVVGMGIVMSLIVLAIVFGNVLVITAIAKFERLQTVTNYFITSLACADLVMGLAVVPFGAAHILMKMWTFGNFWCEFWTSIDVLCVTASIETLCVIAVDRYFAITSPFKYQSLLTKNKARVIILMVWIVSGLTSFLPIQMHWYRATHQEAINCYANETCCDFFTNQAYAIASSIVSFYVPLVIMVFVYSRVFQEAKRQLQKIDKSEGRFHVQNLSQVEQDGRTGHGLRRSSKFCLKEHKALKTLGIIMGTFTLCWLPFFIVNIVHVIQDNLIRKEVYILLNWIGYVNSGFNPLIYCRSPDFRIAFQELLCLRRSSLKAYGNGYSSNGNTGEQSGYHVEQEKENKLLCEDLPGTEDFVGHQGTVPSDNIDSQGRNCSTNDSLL
# Sequence of D(2) dopamine receptor (Homo sapiens) (P14416 whole entry, looked up): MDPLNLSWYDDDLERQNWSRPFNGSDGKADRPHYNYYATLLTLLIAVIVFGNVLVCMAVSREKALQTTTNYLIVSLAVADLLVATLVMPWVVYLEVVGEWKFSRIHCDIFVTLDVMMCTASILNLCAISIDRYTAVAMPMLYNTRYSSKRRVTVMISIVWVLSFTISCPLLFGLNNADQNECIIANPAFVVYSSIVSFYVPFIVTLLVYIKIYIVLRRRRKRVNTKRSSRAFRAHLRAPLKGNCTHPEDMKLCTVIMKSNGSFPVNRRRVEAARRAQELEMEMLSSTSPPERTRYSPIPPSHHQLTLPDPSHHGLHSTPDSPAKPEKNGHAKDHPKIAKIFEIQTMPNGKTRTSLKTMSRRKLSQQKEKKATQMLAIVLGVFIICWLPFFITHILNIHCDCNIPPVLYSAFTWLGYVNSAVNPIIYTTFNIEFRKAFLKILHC
# Sequence of Muscarinic acetylcholine receptor M1 (Homo sapiens) (P11229 whole entry, looked up): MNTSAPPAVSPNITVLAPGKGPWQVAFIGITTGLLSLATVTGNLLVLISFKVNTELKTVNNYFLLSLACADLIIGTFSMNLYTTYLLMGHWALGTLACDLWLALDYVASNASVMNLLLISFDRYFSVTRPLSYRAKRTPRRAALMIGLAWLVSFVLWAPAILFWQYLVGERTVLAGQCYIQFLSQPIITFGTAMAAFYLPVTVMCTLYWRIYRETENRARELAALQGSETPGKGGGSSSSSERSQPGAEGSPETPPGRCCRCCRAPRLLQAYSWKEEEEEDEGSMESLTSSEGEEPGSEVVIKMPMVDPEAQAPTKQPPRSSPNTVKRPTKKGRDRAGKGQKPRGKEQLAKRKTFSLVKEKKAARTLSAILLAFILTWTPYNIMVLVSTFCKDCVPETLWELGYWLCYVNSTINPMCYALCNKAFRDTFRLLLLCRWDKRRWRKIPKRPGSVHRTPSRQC
# Sequence of Gonadotropin-releasing hormone receptor (Homo sapiens) (P30968 whole entry, looked up): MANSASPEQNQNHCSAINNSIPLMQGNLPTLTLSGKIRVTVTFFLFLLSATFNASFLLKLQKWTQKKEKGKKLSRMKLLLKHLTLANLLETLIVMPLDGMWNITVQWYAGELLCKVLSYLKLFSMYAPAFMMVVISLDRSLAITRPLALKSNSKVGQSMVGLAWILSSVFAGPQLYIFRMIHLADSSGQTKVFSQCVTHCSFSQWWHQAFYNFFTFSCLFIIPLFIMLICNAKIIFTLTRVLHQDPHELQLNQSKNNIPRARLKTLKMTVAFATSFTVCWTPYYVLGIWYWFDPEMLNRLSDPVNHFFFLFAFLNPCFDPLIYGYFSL
# Sequence of KiSS-1 receptor (Homo sapiens) (Q969F8 whole entry, looked up): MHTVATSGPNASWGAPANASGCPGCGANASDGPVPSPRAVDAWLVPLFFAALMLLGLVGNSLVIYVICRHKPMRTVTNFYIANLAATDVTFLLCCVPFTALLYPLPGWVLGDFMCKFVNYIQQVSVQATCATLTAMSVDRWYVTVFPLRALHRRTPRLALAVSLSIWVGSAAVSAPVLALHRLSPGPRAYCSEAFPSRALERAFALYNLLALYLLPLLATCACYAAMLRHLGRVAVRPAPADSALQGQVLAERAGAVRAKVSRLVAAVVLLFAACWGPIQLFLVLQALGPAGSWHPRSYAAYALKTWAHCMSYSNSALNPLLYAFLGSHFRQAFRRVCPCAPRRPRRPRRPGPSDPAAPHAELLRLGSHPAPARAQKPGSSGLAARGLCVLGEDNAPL
# Sequence of 5-hydroxytryptamine receptor 2A (Homo sapiens) (P28223 whole entry, looked up): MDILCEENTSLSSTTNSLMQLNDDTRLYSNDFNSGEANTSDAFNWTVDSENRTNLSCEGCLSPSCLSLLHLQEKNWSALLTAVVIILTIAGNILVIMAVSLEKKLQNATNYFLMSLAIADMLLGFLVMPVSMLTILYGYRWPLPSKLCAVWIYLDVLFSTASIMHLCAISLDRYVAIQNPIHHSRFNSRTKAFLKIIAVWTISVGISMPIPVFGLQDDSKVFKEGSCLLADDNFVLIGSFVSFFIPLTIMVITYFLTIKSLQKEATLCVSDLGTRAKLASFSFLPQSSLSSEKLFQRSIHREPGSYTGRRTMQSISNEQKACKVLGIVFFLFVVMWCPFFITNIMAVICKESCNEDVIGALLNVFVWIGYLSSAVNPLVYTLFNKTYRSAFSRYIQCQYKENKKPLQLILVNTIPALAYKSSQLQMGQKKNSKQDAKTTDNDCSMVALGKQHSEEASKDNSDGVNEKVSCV
compound,measurement,setting,value
CCCCCCCCCCCCCCCCBr,"activity change, negative = cytotoxicity",[1],3.53% [at 19 µM]
same,"activity, positive = activation",[2],-1.44% [at 19 µM]
same,activity change,[3],"0.0207% [at 11.8 µM, hits give high values]"
same,activation,[4],1.03% [at 15.8 µM]
same,activation,[5],-0.623% [at 11.8 µM]
same,activation,[6],-0.838% [at 13.5 µM]
same,activation,[7],-1.9% [at 13.6 µM]
same,"activity change, negative = cytotoxicity",[8],0.899% [at 13.5 µM]
same,"activity change, negative = cytotoxicity",[9],0.7% [at 13.5 µM]
same,"activity change, negative = cytotoxicity",[10],4.33% [at 13.5 µM]
same,activation,[11],4.11% [at 13.5 µM]
same,"activity, negative = inhibition",[12],4.99% [at 12.7 µM]
same,activation,[13],-4.48% [at 15.9 µM]
same,"activity, negative = inhibition",[14],-1.85% [at 12.6 µM]
same,"activity change, negative = inhibition",[15],-0.441% [at 19 µM]
same,activation,[16],-0.697% [at 19 µM]
same,"activity change, negative = inhibition",[17],-0.776% [at 18.9 µM]
CCCOC(C)=O,Potency,[1],inactive
same,Potency,[2],inactive
same,Potency,[3],inactive
same,Potency,[4],inactive
same,Potency,[5],inactive
same,Potency,[6],inactive
same,Potency,[7],inactive
same,Potency,[8],inactive
same,Potency,[9],inactive
same,Potency,[10],inactive
same,Potency,[11],inactive
same,Potency,[12],inactive
same,Potency,[13],inactive
same,Potency,[14],inactive
same,Potency,[18],inactive
same,Potency,[19],inactive
same,Potency,[16],inactive
same,Potency,[17],inactive
O=C(O)c1cc(=O)[nH]c(=O)[nH]1,Potency,[1],inactive
same,Potency,[2],inactive
same,Potency,[3],inactive
same,Potency,[4],inactive
same,Potency,[5],inactive
same,Potency,[6],inactive
same,Potency,[7],inactive
same,Potency,[8],inactive
same,Potency,[9],inactive
same,Potency,[10],inactive
same,Potency,[11],inactive
same,Potency,[12],inactive
same,Potency,[13],inactive
same,Potency,[14],inactive
same,Potency,[20],inactive
same,Potency,[15],inactive
same,Potency,[16],inactive
same,Potency,[17],inactive
CCC(=O)OCc1ccccc1,Potency,[1],inactive
same,Potency,[2],inactive
same,Potency,[3],inactive
same,Potency,[4],inactive
same,Potency,[5],inactive
same,Potency,[6],inactive
same,Potency,[7],inactive
same,Potency,[8],inactive
same,Potency,[9],inactive
same,Potency,[10],inactive
same,Potency,[11],inactive
same,Potency,[12],inactive
same,Potency,[13],inactive
same,Potency,[14],inactive
same,Potency,[20],inactive
same,Potency,[19],inactive
same,Potency,[15],inactive
same,Potency,[16],inactive
same,Potency,[17],inactive
CCn1c2ccccc2c2ccccc21,Potency,[1],inactive
same,Potency,[2],inactive
same,Potency,[3],inactive
same,Potency,[4],inactive
same,Potency,[5],inactive
same,Potency,[6],inactive
same,Potency,[7],inactive
same,Potency,[8],inactive
same,Potency,[9],inactive
same,Potency,[10],inactive
same,Potency,[11],inactive
same,Potency,[12],inactive
same,Potency,[13],inactive
same,Potency,[18],inactive
same,Potency,[20],inactive
same,Potency,[19],inactive
same,Potency,[15],inactive
same,Potency,[16],inactive
same,Potency,[17],inactive
CCCC(=O)OCC(COC(=O)CCC)OC(=O)CCC,Potency,[1],inactive
same,Potency,[2],inactive
same,Potency,[3],inactive
same,Potency,[4],inactive
same,Potency,[5],inactive
same,Potency,[6],inactive
same,Potency,[7],inactive
same,Potency,[8],inactive
same,Potency,[9],inactive
same,Potency,[10],inactive
same,Potency,[11],inactive
same,Potency,[12],inactive
same,Potency,[13],inactive
same,Potency,[14],inactive
same,Potency,[20],inactive
same,Potency,[19],inactive
same,Potency,[16],inactive
same,Potency,[17],inactive
O=C1NC(=O)[C@@]2(CCOc3ccc(F)cc32)N1,Potency,[1],inactive
same,Potency,[2],inactive
same,Potency,[3],inactive
same,Potency,[4],inactive
same,Potency,[5],inactive
same,Potency,[6],inactive
same,Potency,[7],inactive
same,Potency,[8],inactive
same,Potency,[9],inactive
same,Potency,[10],inactive
same,Potency,[11],inactive
same,Potency,[12],0.818 µM (active)
same,Potency,[13],3.01 µM (active)
same,Potency,[14],inactive
same,Potency,[18],inactive
same,Potency,[19],inactive
same,Potency,[15],inactive
same,Potency,[16],0.11 µM (active)
same,Potency,[17],inactive
OCCCC1CCCCC1,Potency,[1],inactive
same,Potency,[2],inactive
same,Potency,[3],inactive
same,Potency,[4],inactive
same,Potency,[5],inactive
same,Potency,[6],inactive
same,Potency,[7],inactive
same,Potency,[8],inactive
same,Potency,[9],inactive
same,Potency,[10],inactive
same,Potency,[11],inactive
same,Potency,[12],inactive
same,Potency,[13],inactive
same,Potency,[18],inactive
same,Potency,[20],inactive
same,Potency,[19],inactive
same,Potency,[15],inactive
same,Potency,[16],inactive
same,Potency,[17],inactive
